# Measured values: PubChem BioAssay AID1578 (Sanford-Burnham Center for Chemical Genomics, 2009)
# Screen size: about 290,000 compounds; about 3,000 (1%) were called active. The sample holds actives, similar compounds and a random draw of the others, so the mix is not that of the screen. Cut-off read from the data, not from the text of the source: active = inhibition mostly above about 36% (no sharp cut-off); inactive = mostly below about 34%.
# Assay: NOD1 signaling inhibitors, primary screen, cell-based, luminescence, uHTS (AID 1578);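 note: HEK-293T reporter cells stimulated with the NOD1 agonist gamma-tri-DAP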
# Settings: NOD1-driven NF-kB luciferase reporter cells, at 4 µM, stronger effect = higher value
row,Compound,inhibition
1,O=C(CSc1nccn1Cc1ccc(F)cc1)NC1CCCC1,-2.9% (inactive)
2,O=S(=O)(CC(CN1CCCCC1)N1CCCCC1)c1ccccc1 (centres undefined),9.2% (inactive)
3,O=C(CSc1nc2ccccc2s1)Nc1ccc2c(c1)OCO2,12.2% (inactive)
4,O=C(O)CCCCCNC(=O)CCn1cnc2ccccc2c1=O,21.1% (inactive)
5,COc1ccc(COc2cc(-c3cccc(OC)c3)nc3ccc(NC(=O)c4cccnc4)cc23)cc1,78.1% (active)
6,COc1ccc(NC(=S)NC(NC(=O)CCl)C(Cl)(Cl)Cl)c([N+](=O)[O-])c1 (centres undefined),76.4% (active)
7,Cc1cc(C2=NNC(=NC3CC3)SC2)c(C)n1-c1ccccc1F,96.7% (active)
8,CCOc1ncccc1C(=O)Nc1cccc(-c2nnc3n2CCCCC3)c1,-22.1% (inactive)
9,COc1ccc2nc(NC(=O)C3CCCN(S(=O)(=O)c4cccc5nonc45)C3)sc2c1 (centres undefined),-1.6% (inactive)
10,Cc1ccc(C(=O)n2nc(-c3ccco3)nc2N)cc1,-20.6% (inactive)
11,O=C(Nc1ccc(Cl)cc1)N(Cc1nc2ccccc2c(=O)[nH]1)Cc1cccs1,99.1% (active)
12,CCOC(=O)c1c(NC(=O)CSc2nnc(C)c(=O)[nH]2)sc(C)c1-c1ccc(C)cc1,43.1% (active)
13,CC(NC(=O)Cn1ncc(Cl)c(Cl)c1=O)C12CC3CC(CC(C3)C1)C2 (centres undefined),87% (active)
14,CC(C)[C@H](NC(=O)C1CCN(S(=O)(=O)c2ccccc2)CC1)C(=O)NCc1ccccn1,-25.4% (inactive)
15,COc1ccc(N(C(=O)c2ccco2)C(C(=O)NC2CCCC2)c2cccs2)c(OC)c1 (centres undefined),-2.6% (inactive)
16,O=C(O)c1cccc(Nc2ncnc3ccc(Br)cc23)c1,-10.3% (inactive)
17,CC(CCc1ccccc1)NC(=O)Cn1cccc1C(=O)c1ccccc1 (centres undefined),-9.7% (inactive)
18,O=C(O)CCCNC(=O)c1cncc(O)c1,15.1% (inactive)
19,O=C(NNC1=Nc2ccccc2SC1)c1ccc(Cl)cc1,78.1% (active)
20,O=C(CSc1nc(-c2ccncc2)nn1CC(=O)N1CCCCC1)NC1CCCC1,-4% (inactive)
21,C/C(=N\N=C(/N)SC1CC(=O)N(c2ccccc2)C1=O)c1cccs1 (centres undefined),15.7% (inactive)
22,CCNCc1cc(Cl)cc(OC)c1OC(C)C,17.6% (inactive)
23,CC(=O)Nc1ccc(S(=O)(=O)N2CCN(c3ncccn3)CC2)cc1,-2% (inactive)
24,COc1cc(/C=N/NC(=O)c2ccc(CSc3nc4ccccc4[nH]3)cc2)ccc1O,-22.3% (inactive)
25,O=[N+]([O-])c1ccccc1/C=N/Nc1nnc(-c2ccccc2)c(-c2ccccc2)n1,-36.7% (inactive)

row,Compound,inhibition
1,CC(=O)N/C(=C/c1ccccc1)C(=O)N1CCCCC1,-19.2% (inactive)
2,Cc1ccc(Nc2nc(CSc3nnc(-c4cccnc4)n3-c3ccccc3F)cs2)cc1,18.9% (inactive)
3,COc1cc(NC(=O)COc2ccc(-n3ccnc3)cc2)cc(OC)c1,39.3% (inactive)
4,Cc1c(CCO)c(=O)[nH]n1S(=O)(=O)c1ccc(Cl)cc1Cl,-2.3% (inactive)
5,CCOC(=O)CSc1nc(-c2ccccc2)cc(C(F)(F)F)n1,-48.1% (inactive)
6,COc1ccc(N=Nc2ccc(O)c3ncccc23)cc1,108% (active)
7,Cc1nc([N+](=O)[O-])c(Br)n1CC(=O)c1ccccc1,28.9% (inactive)
8,COc1ccc(-n2c(=O)[nH]c3cc(C(=O)NCCc4ccc(Cl)cc4)ccc3c2=O)cc1OC,7.4% (inactive)
9,CCC(=O)Nc1nc2ccccc2n1Cc1ccc(C)cc1,31.5% (inactive)
10,Cc1cc(C)nc(N(C#N)Cc2ccccc2C)n1,-6.3% (inactive)
11,CC(C)OC(=O)CC(=O)CSc1nc2c(cc1C#N)CCCCCC2,-24.1% (inactive)
12,COc1ccc(-c2csc3nc(-c4cccnc4)nc(Cl)c23)cc1OC,73.4% (active)
13,COCCn1c(SCC(=O)NCc2ccccc2)nc2ccccc21,6.7% (inactive)
14,O=C(Cc1n[nH]c(=O)c2ccccc12)Nc1cccc(S(=O)(=O)N2CCCC2)c1,0.5% (inactive)
15,C/C(=N\NC(=O)c1ccccn1)C12CC3CC(CC(C3)C1)C2,-2.5% (inactive)
16,CCOC(=O)Cc1cnc(NC(=O)Cn2nnc(-c3ccc(OCC)cc3)n2)s1,0.4% (inactive)
17,C/C(N)=C(/C#N)C(=O)COC(=O)c1cccc(O)c1,-29.6% (inactive)
18,COc1ccc(C(=O)NCCNc2ccccc2[N+](=O)[O-])cc1,-34% (inactive)
19,CCN(CC)S(=O)(=O)c1ccc(C(=O)Nc2cccc(C)c2)cc1,-4.2% (inactive)
20,COc1ccc(OC)c(S(=O)(=O)N2CCN3CCCC3C2)c1 (centres undefined),-16.6% (inactive)
21,CCOC(=O)c1cnn(-c2ccccc2)c1-n1cccc1C(=O)C(=O)Nc1ccccc1,-28.7% (inactive)
22,O=C(CSc1cccc2cccnc12)OCC(=O)c1ccc(Br)cc1,3.3% (inactive)
23,Cc1ccc(C)c(N2CCN(C(=O)CCS(=O)(=O)c3cccc4nonc34)CC2)c1,1.8% (inactive)
24,O=C(N/N=C/c1ccccn1)c1cccc([N+](=O)[O-])c1,20% (inactive)
25,CC(NC(=O)/C(=C\c1ccco1)NC(=O)c1ccco1)C(=O)O (centres undefined),-6.1% (inactive)

row,Compound,inhibition
1,N#C/C(=C(/O)CN1CCOCC1)c1nc(-c2ccccc2)cs1,-15.4% (inactive)
2,COc1cccc(NC(=O)CSc2ccc3nnc(-c4ccncc4)n3n2)c1,10.7% (inactive)
3,O=Cc1ccc(N2CCCC2)c([N+](=O)[O-])c1,-40.9% (inactive)
4,Cc1nc2c(ccc3nc(NC(=O)Cc4cccc5ccccc45)sc32)s1,-33% (inactive)
5,CC(=O)N(c1ccc(N(C(C)=O)S(=O)(=O)c2cccs2)cc1)S(=O)(=O)c1cccs1,3% (inactive)
6,COCCNC(=O)/C(C#N)=C/C=C/c1ccccc1[N+](=O)[O-],76.2% (active)
7,Cc1nc(Nc2nc(CSc3nc4ccccc4[nH]3)cc(=O)[nH]2)nc2ccccc12,-5.7% (inactive)
8,COC(=O)Nc1ccc(S(=O)(=O)NC2CCS(=O)(=O)C2)cc1 (centres undefined),-9.9% (inactive)
9,CCc1ccc(OCc2nnc(SCCN3CCOCC3)n2CC)cc1,-13.7% (inactive)
10,O=C1N2c3ccccc3CCc3cccc(c32)C1(O)C(F)(F)F (centres undefined),-26.6% (inactive)
11,Cc1ccc(-c2onc3ccc(Cl)cc23)cc1,-3.6% (inactive)
12,O=C(c1ccc(F)cc1)n1c(NCc2ccccc2)n[nH]c1=S,-17.3% (inactive)
13,COC(=O)c1ccc(COc2ccc(/C=C/C(=O)c3ccc(OC)c(CSCC(=O)O)c3)cc2OC)cc1,49.5% (active)
14,N#C/C(=C(/O)c1ccc(Br)s1)c1nc2ccccc2[nH]1,9.1% (inactive)
15,COC(=O)C(Cc1ccccc1)NC(=O)c1cccc(S(=O)(=O)N(C)C)c1 (centres undefined),-41.3% (inactive)
16,CCOc1ccc2nc(Cl)c(/C=C/C(=O)c3ccco3)cc2c1,69.3% (active)
17,COc1nc(Nc2ccccc2F)nc(OC)n1,-28.1% (inactive)
18,CN(C(=O)COC(=O)/C=C/c1cccc([N+](=O)[O-])c1)C1CCS(=O)(=O)C1 (centres undefined),61.3% (active)
19,NS(=O)(=O)c1ccc(N=Nc2ccc(O)c3ncccc23)cc1,-6.1% (inactive)
20,O=C(c1cc(-c2ccccc2Cl)nc2ccc(Br)cc12)N1CCN(c2ccccn2)CC1,-7.5% (inactive)
21,Cn1c(=O)c(C(=O)CN2CCc3ccccc32)c(N)n(Cc2ccccc2)c1=O,-8.9% (inactive)
22,O=C(CCCN1C(=O)/C(=C\c2cccs2)SC1=S)Nc1ccccn1,4.3% (inactive)
23,Nc1c(C(=O)c2ccccc2)sc(Nc2ccccc2)c1S(=O)(=O)c1ccccc1,52.2% (active)
24,COc1ccc(C2=NN(S(C)(=O)=O)C(c3cccs3)C2)cc1 (centres undefined),-16.2% (inactive)
25,O=C(Oc1cc(=O)oc2ccccc12)c1ccccc1,-8.5% (inactive)

row,Compound,inhibition
1,CC(C)CCN1CCN(Cc2cccn2-c2nccs2)CC1CCO (centres undefined),-20.1% (inactive)
2,COc1ccc2cc3c(N)nn(C(=O)Cc4ccc(Cl)cc4)c3nc2c1,14.9% (inactive)
3,C(=N\Nc1ccccn1)/c1ccc2c(c1)OCCO2,-30.1% (inactive)
4,CCc1c(C)nc(Nc2nc(C)c3cc(OC)ccc3n2)[nH]c1=O,-42.8% (inactive)
5,CC(C)[C@H](NC(=O)[C@@H]1CSC2c3ccccc3C(=O)N21)C(=O)NCc1ccncc1 (some centres undefined),-23.2% (inactive)
6,CC1CCCN(c2nc3ccccc3nc2C(C#N)S(=O)(=O)c2ccccc2)C1 (centres undefined),102% (active)
7,CCOC(=O)Cc1ccc(NC(=O)c2ccc([N+](=O)[O-])cc2)cc1,-35.6% (inactive)
8,Cc1ccc(C(=O)NCc2nnc(SCC(=O)NC(C)c3ccccc3)n2C)cc1 (centres undefined),-35.4% (inactive)
9,Cc1cc(C)c(NC(=O)C(C)N2CCCCCC2)c(C)c1 (centres undefined),39.1% (inactive)
10,CCCN1C(=O)/C(=C/c2c(N3CCNC(=O)C3CC(=O)OC)nc3c(C)cccn3c2=O)SC1=S (centres undefined),6.9% (inactive)
11,CCOC(=O)c1ccc(NC(=S)N2CCN(CCNC3=CC(=O)CC(C)(C)C3)CC2)cc1,-30.1% (inactive)
12,NC(=O)C1CCN(C(=O)c2ccc3nc(N4CCCCC4)sc3c2)CC1,-2.5% (inactive)
13,CCN1C(=O)CS/C1=N\S(=O)(=O)c1ccccc1,4.8% (inactive)
14,CN1CCN(c2nc(-c3cccc([N+](=O)[O-])c3)nc3ccccc23)CC1,-0.7% (inactive)
15,CCCC(C)NC(=O)c1cc(Cl)ccc1OC (centres undefined),-0.3% (inactive)
16,CCOC(=O)N1CCN(C(=O)C2CCC(=O)N2C(C)C)CC1 (centres undefined),3.6% (inactive)
17,CC1(C)CC(=O)C(Sc2ccc(Br)cc2)=C(O)C1,-57.7% (inactive)
18,O=C1c2ccccc2C(=O)c2c1cccc2-n1nnc2ccccc21,3.1% (inactive)
19,CCN(CC)S(=O)(=O)c1ccc(-c2ccc(S(=O)(=O)N(CC)CC)cc2)cc1,39.7% (inactive)
20,COC(=O)NC(NS(=O)(=O)c1ccccc1)(C(=O)OC)C(F)(F)F (centres undefined),-0.4% (inactive)
21,Fc1ccc(-c2ccc(/C=N\n3cnnc3)o2)cc1Cl,1.3% (inactive)
22,O=C(Nc1nnc(C2CC2)s1)c1ccc(Cl)c(S(=O)(=O)N2CCc3ccccc3C2)c1,59% (inactive)
23,O=C(CCC(=O)N1CCSc2ccccc21)NCc1cccc(Br)c1,-27.1% (inactive)
24,CC1(C)CCSC(/C=C/c2ccccc2)=N1,73.3% (active)
